Measured values from PubChem BioAssay (Tox21).
“And” between values parts separate entries of the source, which are not always exact repeats. Identical values can stand only once. Results filed as inconclusive are left out. Where a call stands in place of a potency, no number is given. The source made the active and inactive calls. Unless noted, the call rests on the fitted dose curve; in most records, active means well fitted curve in the direction sought with a large enough effect in the repeat runs; inconclusive means weak or mixed curves; inactive means no such curve, though single readings can be large; an effect the other way counts as inactive or inconclusive.

Tests used:
[1] = qHTS assay for small molecule agonists of the p53 signaling pathway (AID 651631; calls by dose curve; further: nearly all actives have a fitted effect of over 15% in size; further: potency means the concentration at half of the fitted maximal effect)
In short: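 Read-out is beta-lactamase FRET fluorescence measured 2 h after substrate addition at room temperature, in HCT-116 cells with a p53 response element-driven reporter exposed to compounds for 16 h at 37 °C.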

[2] = qHTS assay for small molecules that induce genotoxicity in human embryonic kidney cells expressing luciferase-tagged ATAD5 (AID 651632); further: nearly all actives have a fitted effect of over 15% in size
In short: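 ATAD5-luc HEK293T, 2,000 cells/well; cpd or DMSO pin-transferred; 16 hr, 37C/5% CO2; Amplite 30 min RT; luminescence.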

[3] = qHTS assay for small molecule agonists of the p53 signaling pathway - cell viability (AID 651633; calls by dose curve;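 further: p53RE-bla HCT reporter cells with a stable beta-lactamase p53 reporter; series mostly up to about 83 µM; nearly all actives have a fitted effect of over 30% in size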)
In short: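 p53RE-bla cells, seeded at 4,000 per well and rested 5 h at 37 C/5% CO2, received compounds in DMSO for 16 h at 37 C. CellTiter-Glo was then added, and luminescence was read after 30 min at room temperature to gauge cytotoxicity.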

[4] = qHTS assay for small molecules that induce genotoxicity in human embryonic kidney cells expressing luciferase-tagged ATAD5 - cell viability (AID 651634; calls by dose curve; further: nearly all actives have a fitted effect of over 25% in size)
In short: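 Fluorescence from CellTiter-Fluor, reporting protease activity within live cells, served as the viability read-out. HEK293T cells carrying luciferase-tagged ATAD5 had been treated with compound for 15.5 hr at 37C.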

[5] = qHTS assay for small molecule disruptors of the mitochondrial membrane potential - cell viability (AID 720634; calls by dose curve;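 further: human HepG2 liver cancer cells; series mostly up to about 83 µM; nearly all actives have a fitted effect of over 20% in size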)
In short: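 Cells: HepG2, 2,000/well, attached overnight. Compound 1 hr, 37 C/5% CO2. +m-MPI dye, +CellTiter-Glo 30 min RT. Readout: luminescence (ATP).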

[6] = qHTS assay for small molecule disruptors of the mitochondrial membrane potential (AID 720635); further: potency means the concentration at half of the fitted maximal effect
In short: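 HepG2 cells (2,000/well) attached overnight at 37C, then took compound for 1 hr at 37C, 5% CO2. Mito-MPS dye was added for 30 min; fluorescence was read at 490/535 nm (monomers) and 540/590 nm (aggregates).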

[7] = qHTS assay to test for compound auto fluorescence at 590 nm (red) in HepG2 cells (AID 720674)
In short: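 Intrinsic compound fluorescence in the red window (Ex/Em 540/590 nm) is measured in attached HepG2 cells exposed for 1 hr, DMSO vehicle as baseline, benchmarked to Rose Bengal sodium.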

[8] = qHTS assay to test for compound auto fluorescence at 460 nm (blue) in HEK293 cells (AID 720678)
In short: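 Cells were seeded and left to adhere for 4-5 hr at 37C. Compounds were then pin-transferred. After an overnight incubation at 37C under 5% CO2, intrinsic fluorescence at 405/460 nm was measured and referenced to triamterene.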

[9] = qHTS assay to test for compound auto fluorescence at 590 nm (red) in HEK293 cells (AID 720679)
In short: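 Each well held 2,000 HEK293 cells in medium containing 10% dialyzed FBS. Following 4-5 hr attachment at 37C, 23 nL test compound or DMSO was added; plates sat overnight, and red fluorescence (540/590nm) was recorded.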

[10] = qHTS assay to test for compound auto fluorescence at 535 nm (green) in HepG2 cells (AID 720675)

Structure (SMILES)	Potency [1]	Potency [2]	Potency [3]	Potency [4]	Potency [5]	Potency [6]	outcome [7]	outcome [8]	outcome [9]	outcome [10]	fluorescence, relative to Rose Bengal [7]	fluorescence, % of fluorescein control [10]	fluorescence, % of triamterene [8]	fluorescence, % of fluorescent control [9]
CC1CCCCC1NC(=O)Nc1ccccc1 (centres undefined)	inactive	inactive	inactive	inactive	inactive	21.7 µM (active)	inactive	inactive	inactive	–	–	–	–	–
CC(=O)CC(c1ccc(Cl)cc1)c1c(O)c2ccccc2oc1=O (centres undefined)	inactive	inactive	inactive	inactive	inactive	32.1 µM (active)	inactive	inactive	inactive	inactive	–	–	–	–
ClCCOCOCCCl	inactive	inactive	inactive	inactive	inactive	inactive	inactive	inactive	inactive	inactive	–	–	–	–
Cc1cc(C)c(C(=O)P(=O)(C(=O)c2c(C)cc(C)cc2C)c2ccccc2)c(C)c1	inactive	inactive	inactive	inactive	inactive	inactive	inactive	inactive	inactive	inactive	–	–	–	–
[As]#[In]	inactive	inactive	inactive	inactive	inactive	inactive	inactive	inactive	inactive	inactive	–	–	–	–
CCCSC(=O)Cl	inactive	inactive	inactive	inactive	inactive	inactive	inactive	inactive	inactive	–	–	–	–	–
ClCC(Cl)Cl	inactive	inactive	inactive	inactive	inactive	inactive	inactive	inactive	inactive	inactive	–	–	–	–
COCC(=O)N(c1c(C)cccc1C)N1CCOC1=O	inactive	inactive	inactive	inactive	inactive	inactive	inactive	inactive	inactive	–	–	–	–	–
O=[N+]([O-])c1ccc2c3c(cccc13)CC2	inactive	inactive	inactive	inactive	inactive	24.3 µM (active)	inactive	inactive	inactive	inactive	–	–	–	–
OCCSCSCCO	inactive	inactive	inactive	inactive	inactive	inactive	inactive	inactive	inactive	–	–	–	–	–
NC(=S)C(N)=S	inactive	inactive	inactive	inactive	inactive	inactive	inactive	inactive	inactive	inactive	–	–	–	–
[O]=[Cd]	inactive	inactive	inactive	inactive	inactive	inactive	inactive	inactive	inactive	–	–	–	–	–
CC(Cl)(Cl)[N+](=O)[O-]	inactive	inactive	inactive	inactive	inactive	inactive	inactive	inactive	inactive	inactive	–	–	–	–
O=P(O)(Oc1ccccc1)Oc1ccccc1	inactive	inactive	inactive	inactive	inactive	inactive	inactive	inactive	inactive	inactive	–	–	–	–
COc1cc(OC)nc(Oc2cccc(Oc3nc(OC)cc(OC)n3)c2C(=O)O)n1	inactive	inactive	inactive	inactive	inactive	–	inactive	inactive	inactive	inactive	–	–	–	–
CCS(=O)(=O)CCSP(=O)(OC)OC	inactive	inactive	inactive	inactive	inactive	–	inactive	inactive	inactive	inactive	–	–	–	–
CCN(CC)C(=O)[C@@H]1C=C2c3cccc4[nH]cc(c34)C[C@H]2N(C)C1	inactive	inactive	inactive	inactive	inactive	8.98 µM (active) and 6.68 µM (active)	inactive	inactive	inactive	inactive	–	–	–	–
CC(N)=S	inactive	inactive	inactive	inactive	inactive	inactive	inactive	inactive	inactive	inactive	–	–	–	–
N#Cc1c(Cl)cccc1Cl	inactive	inactive	inactive	inactive	inactive	–	inactive	inactive	inactive	inactive	–	–	–	–
CN(C)CCc1ccc(O)cc1	inactive	inactive	inactive	inactive	inactive	inactive	inactive	inactive	inactive	inactive	–	–	–	–
CCC(C)n1c(=O)[nH]c(C)c(Br)c1=O (centres undefined)	inactive	inactive	inactive	inactive	inactive	–	inactive	inactive	inactive	inactive	–	–	–	–
CCOC(=O)CP(=O)(OCC)OCC	inactive	inactive	inactive	inactive	inactive	–	inactive	inactive	inactive	inactive	–	–	–	–
CCCCc1c(C)nc(NCC)[nH]c1=O	inactive	inactive	inactive	inactive	inactive	–	inactive	inactive	inactive	inactive	–	–	–	–
O=S(=O)(O)C(F)(F)C(F)(F)C(F)(F)C(F)(F)C(F)(F)C(F)(F)F	inactive	inactive	inactive	inactive	inactive	–	inactive	inactive	inactive	inactive	–	–	–	–
N#CCBr	inactive	inactive	inactive	inactive	inactive	–	inactive	inactive	inactive	inactive	–	–	–	–
O=NN1CCN(N=O)CC1	inactive	inactive	inactive	inactive	inactive	–	inactive	inactive	inactive	inactive	–	–	–	–
C=CC1CC=CCC1 (centres undefined)	inactive	inactive	inactive	inactive	inactive	–	inactive	inactive	inactive	inactive	–	–	–	–

Structure (SMILES)	Potency [1]	Potency [2]	Potency [3]	Potency [4]	Potency [5]	Potency [6]	outcome [7]	outcome [8]	outcome [9]	outcome [10]	fluorescence, relative to Rose Bengal [7]	fluorescence, % of fluorescein control [10]	fluorescence, % of triamterene [8]	fluorescence, % of fluorescent control [9]
N#Cc1ccncc1	inactive	inactive	inactive	inactive	inactive	–	inactive	inactive	inactive	inactive	–	–	–	–
Clc1cccc(N2CCNCC2)c1	inactive	inactive	inactive	inactive	inactive	–	inactive	inactive	inactive	inactive	–	–	–	–
CNC(=O)O/N=C(\C)SC	inactive	inactive	inactive	inactive	inactive	–	inactive	inactive	inactive	inactive	–	–	–	–
COc1ccc2c(c1OC)CN1CCc3cc4c(cc3C1C2)OCO4 (centres undefined)	inactive	inactive	inactive	inactive	inactive	–	–	–	–	–	0.552% [at 18.6 µM] (inactive)	-0.0763% [at 18.6 µM] (inactive)	-0.105% [at 18.6 µM] (inactive)	-0.125% [at 18.6 µM] (inactive)
Cc1cccc(C#N)c1	inactive	inactive	inactive	inactive	inactive	–	inactive	inactive	inactive	inactive	–	–	–	–
CCOC(=O)NC(=S)Nc1ccccc1NC(=S)NC(=O)OCC	61.1 µM (active)	inactive	inactive	inactive	inactive	–	inactive	inactive	inactive	inactive	–	–	–	–
CC(C)COP(=O)(OCC(C)C)OCC(C)C	inactive	inactive	inactive	inactive	inactive	–	inactive	inactive	inactive	inactive	–	–	–	–
CNC(=O)Oc1ccccc1C1OCCO1	inactive	inactive	inactive	inactive	inactive	–	inactive	inactive	inactive	inactive	–	–	–	–
CNNC	inactive	inactive	inactive	inactive	inactive	–	inactive	inactive	inactive	inactive	–	–	–	–
CCNc1nc(NC(C)C)nc(OC)n1	inactive	inactive	inactive	inactive	inactive	–	inactive	inactive	inactive	inactive	–	–	–	–
O=C(N[C@H]1CN2CCC1CC2)c1cc2ccoc2cn1	inactive	inactive	inactive	inactive	inactive	–	inactive	inactive	inactive	inactive	–	–	–	–
ClC(Cl)C(Cl)Cl	inactive	inactive	inactive	inactive	inactive	–	inactive	inactive	inactive	inactive	–	–	–	–
O=CNC(N1CCN(C(NC=O)C(Cl)(Cl)Cl)CC1)C(Cl)(Cl)Cl (centres undefined)	inactive	inactive	inactive	inactive	inactive	–	inactive	inactive	inactive	inactive	–	–	–	–
CN1CCC(O)(c2ccc(F)cc2)C(C(=O)c2ccc(F)cc2)C1 (centres undefined)	inactive	inactive	inactive	inactive	inactive	–	inactive	inactive	inactive	inactive	–	–	–	–
CCC(=O)c1ccccc1	inactive	inactive	inactive	inactive	inactive	–	inactive	inactive	inactive	inactive	–	–	–	–
CC(CC(C#N)(c1ccccc1)c1ccccc1)N(C)C (centres undefined)	inactive	inactive	inactive	inactive	inactive	–	inactive	inactive	inactive	inactive	–	–	–	–
O=C(CCN1CC1)OCC(CO)(COC(=O)CCN1CC1)COC(=O)CCN1CC1	inactive	inactive	inactive	inactive	inactive	–	inactive	inactive	inactive	inactive	–	–	–	–
CCOC(=O)N(C)C(=O)CSP(=S)(OCC)OCC	inactive	inactive	inactive	inactive	inactive	–	inactive	inactive	inactive	inactive	–	–	–	–
CSc1ccc(C(=O)C(C)(C)N2CCOCC2)cc1	inactive	inactive	inactive	inactive	inactive	–	inactive	inactive	inactive	inactive	–	–	–	–
Cc1cnc[nH]1	inactive	inactive	inactive	inactive	inactive	–	inactive	inactive	inactive	inactive	–	–	–	–
CC(C)CP(=S)(S)CC(C)C	inactive	inactive	inactive	inactive	inactive	–	inactive	inactive	inactive	inactive	–	–	–	–
CC(C1CC1)C(O)(Cn1cncn1)c1ccc(Cl)cc1 (centres undefined)	inactive	inactive	inactive	inactive	inactive	–	inactive	inactive	inactive	inactive	–	–	–	–
C=C(C)[C@@H]1CC=C(C=O)CC1	inactive	inactive	inactive	inactive	inactive	–	inactive	inactive	inactive	inactive	–	–	–	–
Cc1nc(N)nc(N)n1	inactive	inactive	inactive	inactive	inactive	–	inactive	inactive	inactive	inactive	–	–	–	–
N#CC(Cl)(Cl)Cl	inactive	inactive	inactive	inactive	inactive	–	inactive	inactive	inactive	inactive	–	–	–	–
ClC(Br)Br	inactive	inactive	inactive	inactive	inactive	–	inactive	inactive	inactive	inactive	–	–	–	–
